# Many of the other results were omitted from the sample, so hits are more common in it than they were.
# Pf Dd2 inh – qHTS Primary assay for Inhibitors of Plasmodium falciparum Dd2 growth in vitro; P. falciparum Dd2 growth, SYBR Green, 72 h; AID 1347417, 2020; Potency, µM (top dose mostly 28.9 µM), for inactives: at the top dose activity, negative = inhibition, hits mostly inhibitors; actives 4.3% (n = 120,000); active = well fitted inhibition curve with a large enough effect;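 note: plate controls were DMSO vehicle for no effect and reference drug for full effect; nearly all actives have a fitted effect of over 65% in size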
#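 Readout: SYBR Green fluorescence, 485 nm excitation, 535 nm emission, after ~16 h lysis at 37C. Before that, Dd2-infected red cells (2.5% hematocrit) grew 72 h with compound, 29 uM top final concentration.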
# An asterisk follows results filed as active; i = inactive; ! = not active in a repeat; [ ] = dose if it differs, or a comment. Potency is the fitted concentration of half-maximal effect.
SMILES,Pf Dd2 inh
O=C(CC1CCOCC1)NCc1ccc(F)cc1F,-13%
COc1ccc(CC(=O)Nc2c(C(=O)N3CCN(c4ccccc4F)CC3)oc3ccccc23)cc1OC,11µM*
O=C(Nc1ccccc1)N1CCCC(c2nn(-c3ccccc3)c(=O)[nH]2)C1 (centres undefined),-12%
O=C(NC1(C(F)(F)F)NC(=O)N(CCc2ccccc2)C1=O)c1ccc(Cl)cc1 (centres undefined),i
CCC[C@H]1CN(S(=O)(=O)c2cnn(CCC)c2)C[C@@H]1N,11µM*
CCc1ccc(C2=CC(c3c(F)cccc3Cl)n3c(nc4ccccc43)N2)cc1 (centres undefined),24%
COc1ccccc1NC(=O)CSC1=Nc2ccccc2C2=NC(CCC(=O)NCCc3ccccc3)C(=O)N12 (centres undefined),-22%
COc1ccc(-c2nc3c(c(=O)[nH]2)CCN(S(=O)(=O)C2CC2)C3)cc1,-15%
Cc1nn(C)cc1CN(C)C(=O)c1cn2ccnc(-c3ccccc3)c2n1,-11%
O=C(NC1CCN(Cc2ccccc2)CC1)[C@H]1CN(Cc2ccccc2)C[C@H]1C(=O)O,-29%
CCC(C)n1c(C(C)NC(=O)OCc2ccccc2)nc2cccnc21 (centres undefined),i
O=C1CCN(C(=O)[C@@H](Cc2ccccc2)NC(=O)C2CCCCC2)CCOCCN1,15%
O=C1NCCCCCN(C(=O)Nc2ccccc2F)[C@H]2CCCC[C@@H]12,-4%
O=C(Nc1nc2c(s1)CCC2)C1CC(=O)N(c2n[nH]c3cc(Br)ccc23)C1 (centres undefined),-11%
Clc1ccc2nc(N3CCC(NCCc4cccnc4)CC3)sc2c1,11µM*
c1csc(-c2nc3ccncc3[nH]2)c1,18µM*!
CCOC(=O)c1cc(-c2ccc(C)cc2)n(CC(=O)Nc2ccc(OC)c(Cl)c2)c1C,0%
Cc1cccc(NC(=O)CSc2ncc3c(n2)-c2cc(Cl)ccc2N(C)S3(=O)=O)c1C,i
Cc1nc(-c2cccc(Cl)c2)n(CC(=O)NC(C)C)c(=O)c1CCO,-12%
Cc1ccccc1Oc1c(CCC(=O)N2CCSCC2)c(C)nn1-c1ccc(F)cc1,i
COc1cccc(C(=O)N2CCCCCC2c2nnc(C)o2)c1 (centres undefined),3%
COCC(=O)NC[C@H]1O[C@H](Cc2cc(-c3ccc(F)cc3)on2)CC[C@@H]1O,14µM*
CC(C)NC(=O)C1CCC(=O)N1C1CCN(C(=O)c2ccc(C(C)C)cc2)CC1 (centres undefined),-10%
COc1ccc(-c2cnc3n[nH]c(-c4ccc(OC)c(F)c4)c3n2)cn1,i
CC(C)(C)NC(=O)N1CCCCCCNC(=O)[C@@H]2C[C@@H](C(=O)N3CCc4ccccc4C3)C[C@@H]21,4.5µM*
SMILES,Pf Dd2 inh
Cc1nnc(NC(=O)NC2CCN(Cc3ccccc3)CC2)s1,-16%
O=C(NCC(c1ccc2c(c1)OCO2)N1CCOCC1)C(=O)Nc1cccc(Cl)c1 (centres undefined),-10%
CC(C)N1C[C@H](O)C[C@H]1c1nnc2n1CCN(C(=O)c1cccnc1)CC2,25%
O=C(NC1CCCCC1)c1ccc2c(c1)N(Cc1cccc(F)c1)C(=O)c1ccccc1S2,10%
O=C(CCNC(=O)c1cnccn1)NC1CCCc2c1[nH]c1ccccc21 (centres undefined),-9%
Cc1nc(CN2CCOc3cc([S+](=O)([O-])N(C)C)ccc3C2)cs1,i
CC1(c2noc(-c3ccccn3)n2)CCN(C(=O)CCc2nc3ccc(Cl)cc3[nH]2)CC1,5.6µM*
COCCN1C(=O)c2[nH]nc(-c3c(C)cc(C)cc3O)c2C1c1cccc(O)c1 (centres undefined),-8%
COc1ccc(CNC(=O)c2cc(-c3ccc(OC)cc3)nc3n[nH]c(-c4cccc([N+](=O)[O-])c4)c23)cc1,-9%
CCOC(=O)C1CCN(Cc2ccccc2OCC(O)CN(C)C2CCCCC2)CC1 (centres undefined),10µM*
COCCNC(=O)CC[C@]12CC[C@](C)(O)C[C@H]1C(C)(C)C[C@@H]2NC1CCN(C(C)=O)CC1,11%
CN1CCN(C(=O)c2ccc3c(c2)N(Cc2ccc(C(F)(F)F)cc2)C(=O)c2ccccc2S3)CC1,0.4µM*
CC(C)(C)C(=O)Nc1nc2c(s1)C[C@@H]1[C@](C)(CO)[C@H](O)CC[C@@]1(C)[C@@H]2CC(=O)O,-10%[44.1 µM]
CC(C)CCN1CCC2(CC1)CN[S+](=O)([O-])c1ccccc1N2,-7%
O=C(C1CCC1)N1CCC(N2CC3CC(C2)[C@H]2CCCC(=O)N2C3)CC1 (some centres undefined),-3%
CCN1C(=O)CCN(C(=O)NCc2ccc(C)cc2)CC12CCOCC2,-15%
Cc1ccc(-c2nnc(Nc3ccc(O)cc3)c3ccccc23)cc1S(=O)(=O)N1CCCCC1,10µM*
COc1ccc(CNC(=O)C2CCN(Cc3nc(-c4ccc(Cl)cc4)oc3C)CC2)cc1,24%
COc1cccc(CC(=O)N2CCC3(CC2)OC(=O)N(Cc2csc(C)n2)C3(C)c2ccccc2)c1 (centres undefined),4µM*
Cc1ccc(C(=O)N2CCC3(CC2)NC(=O)N(Cc2ccccc2)C3=O)cc1,41%
N#Cc1ccc(C(=O)NCC(=O)N2CCCCCNC(=O)CC2c2ccccc2)cc1 (centres undefined),29%
O=C(O)COCC(=O)N1CC[C@H](C(=O)Nc2cc(Cl)ccc2O)C1,20%[44.1 µM]
Cc1ccc2nc(-c3ccccc3O)c(Nc3ccccc3C)n2c1,1.4µM*
CN1CCCC2(C1)CN(Cc1cccnc1)c1ccc(C(=O)NCc3cccs3)cc12 (centres undefined),-8%[44.1 µM]
CN(C)c1cccc(C(=O)NC2CCCN(c3cc(-c4ccccc4)[nH]n3)C2)c1 (centres undefined),-1%
